# ± gives the standard deviation of the averaged measurements.
# Columns and labels:
# DLD1 [1] = assay: cell viability (CellTiter-Glo) relative to plate median (fraction of plate median); higher = more viable cells; conditions: 5 µM; treatment time 24 h; reporter: 7TFP
# Summary of the method: (§1)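 Cells were seeded in 384-well plates; these were colorectal cancer lines stably transduced with lentiviral 7TFP or TCF4/Wnt firefly luciferase reporters. After 24 h, library compounds went in at a final 5 µM, and exposure lasted 24 h. Parallel plates were then read for firefly luciferase or CellTiterGlo luminescence, each well normalised to its plate median, with two independent replicates averaged.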
# HCT116 [2] = assay: as above; conditions: 5 µM; treatment time 24 h; reporter: TCF4/Wnt
# Summary of the method: as §1
# SW480 [3] = assay: as above; conditions: 5 µM; treatment time 24 h; reporter: 7TFP
# Summary of the method: as §1
# DLD1 [4] = assay: TCF/Wnt firefly luciferase reporter signal relative to plate median (fraction of plate median); higher = higher Wnt reporter signal; conditions: 5 µM; treatment time 24 h; reporter: 7TFP
# Summary of the method: as §1
# SW480 [5] = assay: as above; conditions: 5 µM; treatment time 24 h; reporter: 7TFP
# Summary of the method: as §1
# DLD1 [6] = assay: cell viability (CellTiter-Glo) relative to plate median (fraction of plate median); higher = more viable cells; conditions: 10 µM, treatment time 24 h
# Summary of the method: (§2)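 Colorectal cancer cell lines stably transduced with lentiviral TCF/Wnt firefly luciferase reporters (7TFP or TCF4/Wnt) were seeded in 384-well plates. 24 h later they received kinase inhibitor library compounds at a final 10 µM for 24 h. Parallel plates were read for firefly luciferase or CellTiterGlo luminescence on a Tecan F500 reader. Each well's signal was normalised to the plate median (webcellHTS2, additive, no log transformation), and the mean of two independent replicates is reported.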
# HCT116 [7] = assay: as above; conditions: 10 µM; treatment time 24 h; reporter: TCF4/Wnt
# Summary of the method: as §2
# SW480 [8] = assay: as above; conditions: 10 µM; treatment time 24 h; reporter: 7TFP
# Summary of the method: as §2
# DLD1 [9] = assay: TCF/Wnt firefly luciferase reporter signal relative to plate median (fraction of plate median); higher = higher Wnt reporter signal; conditions: 10 µM, treatment time 24 h
# Summary of the method: as §2
# HCT116 [10] = assay: as above; conditions: 10 µM; treatment time 24 h; reporter: TCF4/Wnt
# Summary of the method: as §2
# SW480 [11] = assay: as above; conditions: 10 µM; treatment time 24 h; reporter: 7TFP
# Summary of the method: as §2
compound,measurement,setting,value
O=C(O)c1ccccc1C(=O)Nc1ccc(S(=O)(=O)Nc2nccs2)cc1,cell viability,DLD1 [1],1.05 ± 0.08
same,cell viability,HCT116 [2],0.918 ± 0.088
same,cell viability,SW480 [3],1.004 ± 0.0085
same,TCF/Wnt firefly luciferase reporter signal,DLD1 [4],1.03 ± 0.12
same,TCF/Wnt firefly luciferase reporter signal,SW480 [5],1.11 ± 0.021
NC(=O)CC[C@H](N)C(=O)O,cell viability,DLD1 [1],1.02 ± 0.014
same,cell viability,HCT116 [2],0.923 ± 0.11
same,cell viability,SW480 [3],1.02 ± 0.069
same,TCF/Wnt firefly luciferase reporter signal,DLD1 [4],1.02 ± 0.14
same,TCF/Wnt firefly luciferase reporter signal,SW480 [5],1.07 ± 0.064
CN(C)/N=N/c1[nH]cnc1C(N)=O,cell viability,DLD1 [1],0.982 ± 0.015
same,cell viability,HCT116 [2],0.986 ± 0.02
same,cell viability,SW480 [3],0.971 ± 0.0099
same,TCF/Wnt firefly luciferase reporter signal,DLD1 [4],1.06 ± 0.11
same,TCF/Wnt firefly luciferase reporter signal,SW480 [5],1.06 ± 0.11
O=C(O)C(S)C(S)C(=O)O (configuration not stated),cell viability,DLD1 [1],1.04 ± 0.05
same,cell viability,HCT116 [2],1.03 ± 0.099
same,cell viability,SW480 [3],1.01 ± 0.096
same,TCF/Wnt firefly luciferase reporter signal,DLD1 [4],0.904 ± 0.1
same,TCF/Wnt firefly luciferase reporter signal,SW480 [5],1.004 ± 0.0078
Cn1cc(-c2ccc3nnc(Sc4ccc5ncccc5c4)n3n2)cn1,cell viability,DLD1 [6]; reporter: 7TFP,0.983 ± 0.016
same,cell viability,DLD1 [6]; reporter: TCF4/Wnt,0.9215 ± 0.0078
same,cell viability,HCT116 [7],1.07 ± 0.05
same,cell viability,SW480 [8],0.862 ± 0.014
same,TCF/Wnt firefly luciferase reporter signal,DLD1 [9]; reporter: 7TFP,1.12 ± 0.16
same,TCF/Wnt firefly luciferase reporter signal,DLD1 [9]; reporter: TCF4/Wnt,1.19 ± 0.042
same,TCF/Wnt firefly luciferase reporter signal,HCT116 [10],1.41 ± 0.17
same,TCF/Wnt firefly luciferase reporter signal,SW480 [11],1.02 ± 0.052
O=C(Cn1ccnc1[N+](=O)[O-])NCCO,cell viability,DLD1 [1],0.992 ± 0.04
same,cell viability,HCT116 [2],0.989 ± 0.1
same,cell viability,SW480 [3],0.9935 ± 0.0092
same,TCF/Wnt firefly luciferase reporter signal,DLD1 [4],1.09 ± 0.17
same,TCF/Wnt firefly luciferase reporter signal,SW480 [5],1.02 ± 0.038
O=C(Nc1ccc(OC(F)(F)F)cc1)c1sccc1NCc1ccnc2ccccc12,cell viability,DLD1 [6]; reporter: 7TFP,1.01 ± 0.023
same,cell viability,DLD1 [6]; reporter: TCF4/Wnt,0.924 ± 0.025
same,cell viability,HCT116 [7],1.21 ± 0.035
same,cell viability,SW480 [8],0.971 ± 0.13
same,TCF/Wnt firefly luciferase reporter signal,DLD1 [9]; reporter: 7TFP,1.08 ± 0.15
same,TCF/Wnt firefly luciferase reporter signal,DLD1 [9]; reporter: TCF4/Wnt,0.97 ± 0.085
same,TCF/Wnt firefly luciferase reporter signal,HCT116 [10],0.842 ± 0.62
same,TCF/Wnt firefly luciferase reporter signal,SW480 [11],0.864 ± 0.48
c1ccc2c(-c3cnn4cc(-c5ccc(N6CCNCC6)cc5)cnc34)ccnc2c1,cell viability,DLD1 [6]; reporter: 7TFP,0.666 ± 0.25
same,cell viability,DLD1 [6]; reporter: TCF4/Wnt,0.874 ± 0.093
same,cell viability,HCT116 [7],0.62 ± 0.14
same,cell viability,SW480 [8],0.8895 ± 0.0064
same,TCF/Wnt firefly luciferase reporter signal,DLD1 [9]; reporter: 7TFP,1.02 ± 0.014
same,TCF/Wnt firefly luciferase reporter signal,DLD1 [9]; reporter: TCF4/Wnt,1.08 ± 0.18
same,TCF/Wnt firefly luciferase reporter signal,HCT116 [10],0.634 ± 0.3
same,TCF/Wnt firefly luciferase reporter signal,SW480 [11],1.35 ± 0.11
O=c1c(O)c(-c2ccc(O)cc2)oc2ccccc12,cell viability,DLD1 [1],0.975 ± 0.05
same,cell viability,HCT116 [2],1.16 ± 0.05
same,cell viability,SW480 [3],1.01 ± 0.034
same,TCF/Wnt firefly luciferase reporter signal,DLD1 [4],1.05 ± 0.028
same,TCF/Wnt firefly luciferase reporter signal,SW480 [5],0.957 ± 0.047
CC(=O)Nc1cc2nc3ccccc3oc-2cc1=O [N-Acetylquestiomycin A],cell viability,DLD1 [1],0.985 ± 0.092
same,cell viability,HCT116 [2],1.1 ± 0.057
same,cell viability,SW480 [3],1.06 ± 0.087
same,TCF/Wnt firefly luciferase reporter signal,DLD1 [4],1.24 ± 0.12
same,TCF/Wnt firefly luciferase reporter signal,SW480 [5],1.145 ± 0.0071
CN/C(=N\CCSCc1nc[nH]c1C)NC#N,cell viability,DLD1 [1],1.04 ± 0.021
same,cell viability,HCT116 [2],1.12 ± 0.042
same,cell viability,SW480 [3],1.04 ± 0.021
same,TCF/Wnt firefly luciferase reporter signal,DLD1 [4],1.12 ± 0.18
same,TCF/Wnt firefly luciferase reporter signal,SW480 [5],1.06 ± 0.042
COc1ccc2c(c1)OC[C@@H](Cc1ccc(OC)c(OC)c1)[C@H]2O,cell viability,DLD1 [1],1.09 ± 0.078
same,cell viability,HCT116 [2],1.06 ± 0.11
same,cell viability,SW480 [3],0.993 ± 0.095
same,TCF/Wnt firefly luciferase reporter signal,DLD1 [4],0.944 ± 0.011
same,TCF/Wnt firefly luciferase reporter signal,SW480 [5],0.94 ± 0.018
CN(C)c1ccc(-c2nc3ncc(Cl)c(N4CCN(CC(=O)Nc5nccs5)CC4)c3[nH]2)cc1,cell viability,DLD1 [6]; reporter: 7TFP,1.1 ± 0.05
same,cell viability,DLD1 [6]; reporter: TCF4/Wnt,1.04 ± 0.021
same,cell viability,HCT116 [7],1.14 ± 0.028
same,cell viability,SW480 [8],0.96 ± 0.057
same,TCF/Wnt firefly luciferase reporter signal,DLD1 [9]; reporter: 7TFP,1.1 ± 0.3
same,TCF/Wnt firefly luciferase reporter signal,DLD1 [9]; reporter: TCF4/Wnt,1.1 ± 0.31
same,TCF/Wnt firefly luciferase reporter signal,HCT116 [10],1.26 ± 0.17
same,TCF/Wnt firefly luciferase reporter signal,SW480 [11],1.16 ± 0.064
